Compound activity deposited in PubChem by National Center for Advancing Translational Sciences (NCATS).
D2 ag-1 – activates the human D2 dopamine receptor | P14416 | DiscoveRx PathHunter D2 beta-arrestin, luminescence, 90 min; 100% = 57 uM dopamine signal | activation, % (no concentration beside the values) | 360,000 compounds, 0.084% hits | AID 624465; in the data active means activation above about 40%; inconclusive means between about 15% and that limit
Target sequence (P14416 whole entry, looked up): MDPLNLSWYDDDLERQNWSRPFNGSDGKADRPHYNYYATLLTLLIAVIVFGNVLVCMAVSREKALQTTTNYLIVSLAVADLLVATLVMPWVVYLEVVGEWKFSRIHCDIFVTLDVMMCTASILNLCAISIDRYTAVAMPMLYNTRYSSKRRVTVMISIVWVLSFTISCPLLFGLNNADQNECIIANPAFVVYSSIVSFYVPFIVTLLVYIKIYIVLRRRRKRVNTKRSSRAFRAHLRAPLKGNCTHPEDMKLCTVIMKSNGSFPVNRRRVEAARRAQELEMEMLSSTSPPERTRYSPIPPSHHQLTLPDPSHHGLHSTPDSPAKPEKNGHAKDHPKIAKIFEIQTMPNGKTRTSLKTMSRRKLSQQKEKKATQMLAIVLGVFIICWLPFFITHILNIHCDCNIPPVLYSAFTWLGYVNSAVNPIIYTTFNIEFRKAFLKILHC
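Agonist mode: compounds alone added to overnight-plated D2 PathHunter cells for 90 min at 37 C, with 57 uM final dopamine (EC100) defining full response. Beta-arrestin recruitment detected by chemiluminescent reagent, read after 1 h at ambient temperature.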
D2 ag-2 – agonists of human D2 dopamine receptor; activation, % at 2 µM; P14416; HEK293 T-REx D2 cells, calcium flux agonist mode; 340,000 compounds, 0.53% hits; AID 485358;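 active means activation over 3 SD above normal in the single-dose calcium agonist read, cut at about 30% in these data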
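Calcium-flux readout, 1 cycle/sec over 180 s following compound pin transfer, in inducible HEK293 Trex D2 cells (force-coupled); dopamine controls included. Positive calcium responses during this window marked compounds as potential agonists.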
D2 PAM-1 – positive allosteric modulators of human D2 dopamine receptor; P14416; HEK293 T-REx D2, calcium flux, EC20 dopamine potentiation; potentiation, % at 10 µM; 340,000 compounds, 0.34% hits; AID 485347;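 active means potentiation over 3 SD above the plate norm, cut at about 30% in these data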
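Tetracycline-induced Hek293 Trex D2 cells, force-coupled to calcium, loaded with no-wash calcium dye. Compound added with 180 s kinetic read for agonism, then EC20 dopamine and a further 180 s read for potentiation.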
D2 PAM-2 – potentiates the human D2 dopamine receptor allosterically. AID 624464. P14416. 360,000 compounds, 0.23% hits. DiscoveRx D2 beta-arrestin cells, luminescence, 90 min; 100% = 57 uM dopamine signal. potentiation, % (no concentration beside the values); in the data active means potentiation above about 50%; inconclusive means mostly about 30% to 49%
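D2 cells co-treated with compound plus 50 nM dopamine (EC20) for 90 min at 37 deg C to detect potentiation. Beta-arrestin recruitment was read as enzyme-fragment luminescence after 1 h at ambient temperature. Full response was set by 57 uM dopamine.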
D2 antag – antagonists of human D2 dopamine receptor; 340,000 compounds, 2% hits; inhibition, % at 10 µM; AID 485344; HEK293 TREx D2 cells, calcium flux, dopamine EC80; P14416; in the data active means inhibition above about 30%; inactive means below that, where a call was filed
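Tetracycline-induced HEK293 T-REx cells expressing D2 force-coupled to calcium signalling were dye-loaded, exposed to compound for 180 s, then challenged with an EC80 of dopamine; calcium flux was followed kinetically for a further 180 s.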
D3 arrestin ag – confirmation of human D3 dopamine receptor agonists, beta-arrestin. shares compounds with D2 ag-2. DiscoveRx D3 beta-arrestin cells, luminescence, 90 min. 2,300 compounds, 4% hits. Potency, µM (series often up to 76.9 µM), most hits filed as activators. AID 720506; further: nearly all actives have a fitted effect of over 70% in size
D2 ag-3 – D2 receptor agonism, beta-arrestin counterscreen; Potency, µM (series often up to 76.9 µM), actives largely listed as activators; DiscoveRx PathHunter D2 beta-arrestin, luminescence, 90 min; response scale: percent relative to full dopamine signal; 2,300 compounds, 5.9% hits; shares compounds with D2 ag-2; further: nearly all actives have a fitted effect of over 70% in size
Numbers stand for hits; - = inactive; ? = inconclusive; . = no result given. Hits are enriched below; roughly 2.4% of the tested compounds scored in any of these assays. Unless noted, the call rests on the fitted dose curve; in most records, active means well fitted activation curve with a large enough effect; inconclusive means small, poorly fitted or top-dose-only effect; inactive means flat fitted curve, though single readings scatter.

SMILES | D2 ag-1 | D2 ag-2 | D2 PAM-1 | D2 PAM-2 | D2 antag | D3 arrestin ag | D2 ag-3
FC(F)Sc1ccc(NC(=S)N2CCN(c3ccccn3)CC2)cc1 | - | 30.6 | - | - | - | ? | ?
Cc1ccccc1CCNC(=O)C1CCN(S(=O)(=O)c2ccc3c(ccn3C)c2)CC1 | . | - | - | . | . | . | .
O=C(NCc1ccc(F)cc1)c1cc(C2CCCN(S(=O)(=O)c3ccccc3)C2)on1 (stereo unspecified) | - | . | . | - | . | . | .
c1nc(N2CCN(Cc3ccc4c(c3)OCO4)CC2)c2[nH]cnc2n1 | - | . | . | 81 | . | - | 2.8µM
COc1ccc(CC2(CO)CCN(Cc3cc4ccccc4o3)CC2)cc1 | 62 | . | . | - | . | ? | 11µM
CN1CCN(C(=O)C2CCN(c3ncnc4c3nc3n4CCCCC3)CC2)CC1 | - | - | - | - | - | . | .
COc1ccc(CCNC(=O)c2ccc3c(c2)N(Cc2cccc(Cl)c2)C(=O)c2ccccc2S3=O)cc1OC (stereo unspecified) | . | - | - | . | . | . | .
O=C(N1CCOCC1)C12OC3CC(CC(C3)O1)O2 | - | . | . | - | . | . | .
O=C(c1ccccc1OC(F)F)N1CCN(S(=O)(=O)c2ccc3c(c2)OCCCO3)CC1 | - | - | - | - | - | - | -
Clc1ccc(CN2C3=NCCCN3c3ccccc32)cc1 | - | - | - | - | - | . | .
CN(c1ccc(C(=O)N2CCN(Cc3ccccc3)CC2)cc1)S(=O)(=O)c1ccc(Cl)cc1 | ? | 65 | - | - | 90 | - | ?
Cc1ccccc1CN1CCN(CC(=O)NCCCN2CCN(c3ccc(F)cc3)CC2)C1=O | - | - | - | - | 64 | - | -
CC(CCN1CCN(c2ccccc2)CC1)c1ccccc1 (stereo unspecified) | - | 31 | - | - | 73 | - | -
COc1ccc(-n2c(SCC(=O)Nc3ccccc3)nc(O)cc2=O)cc1 | - | - | - | - | - | . | .
